Measurements as given in PubChem BioAssay AID624273 (Broad Institute, 2012).
Among all 1,000 compounds or so, about 230 (23%) were called active. Inconclusive results (about 1%) are left out. The rule behind the calls is not given here. The list shows a part of the results. Measured potencies and affinities stand elsewhere.

Each molecule was assayed against Long-chain-fatty-acid--AMP ligase FadD28 (Mycobacterium tuberculosis (strain ATCC 25618 / H37Rv)) (UniProt P9WQ59) (assay: inhibitors of FadD28 bisubstrate probe binding, dose response, biochemical, fluorescence polarization, cherry-pick (AID 624273)). Settings: series mostly up to 50 µM; activity change, negative = inhibition: at the top concentration.
Long-chain-fatty-acid--AMP ligase FadD28 (Mycobacterium tuberculosis (strain ATCC 25618 / H37Rv)), sequence (P9WQ59 whole entry, looked up): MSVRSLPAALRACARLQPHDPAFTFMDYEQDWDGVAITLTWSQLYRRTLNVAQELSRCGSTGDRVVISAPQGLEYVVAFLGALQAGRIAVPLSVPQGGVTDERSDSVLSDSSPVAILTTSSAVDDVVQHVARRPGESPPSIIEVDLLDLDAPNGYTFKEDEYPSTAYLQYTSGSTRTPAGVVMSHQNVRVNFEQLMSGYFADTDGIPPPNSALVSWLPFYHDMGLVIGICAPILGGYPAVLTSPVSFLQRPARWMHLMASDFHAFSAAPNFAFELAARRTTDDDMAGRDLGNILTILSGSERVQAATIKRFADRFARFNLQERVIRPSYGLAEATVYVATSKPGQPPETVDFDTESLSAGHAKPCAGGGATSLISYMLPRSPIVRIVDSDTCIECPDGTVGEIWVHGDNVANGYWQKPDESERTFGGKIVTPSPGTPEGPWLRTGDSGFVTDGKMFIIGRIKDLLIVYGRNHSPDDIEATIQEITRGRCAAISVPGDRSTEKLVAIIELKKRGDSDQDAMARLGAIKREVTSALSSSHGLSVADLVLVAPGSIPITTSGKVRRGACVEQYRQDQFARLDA

| SMILES | activity change, negative = inhibition |
| --- | --- |
| C[C@@H]1CN([C@H](C)CO)C(=O)c2cc(NC(=O)Nc3ccc(C(F)(F)F)cc3)ccc2O[C@H]1CN(C)S(=O)(=O)c1ccccc1 | -3.14% (inactive) |
| N#CCCN(CCC#N)C(=O)C1c2ccccc2Oc2ccccc21 | -14.3% (inactive) |
| CCCCCCn1cc(C(=O)O)c(=O)c2cc(F)c(N3CCN(C)CC3)cc21 | -6.74% (inactive) |
| O=C(NNC(=O)C1CC=CCC1)c1ccccc1Cl (stereo not given) | -7.49% (inactive) |
| COc1ccc(CCNC(=O)CSc2nc3[nH]ncc3c(=O)n2-c2ccc(Cl)cc2Cl)cc1OC | 6.51% (inactive) |
| O=C(CSc1nnc(CNc2ccc(Cl)cc2)o1)Nc1nc2c(s1)CCCC2 | -4.67% (inactive) |
| COCC(C)N=Cc1c(O)[nH]c2ccccc12 (stereo not given) | -3.22% (inactive) |
| CC1=C(C(=O)OCCCBr)C(c2ccc3c(c2)OCO3)NC(=O)N1 (stereo not given) | 7.23% (inactive) |
| CN1CC(C(=O)c2ccc(Cl)cc2)C(c2ccc(N(C)C)cc2)C1 (stereo not given) | -12.5% (inactive) |
| CC(=O)Oc1ccc(-c2nc(-c3cccnc3)no2)cc1 | -0.647% (inactive) |
| COc1ncnc(-c2ccccc2)c1-c1ccccc1 | -5.28% (inactive) |
| COCC(=O)Nc1ccc(Br)cc1C | -4.66% (inactive) |
| COc1cc(/C=N/n2c(COc3ccccc3)n[nH]c2=S)cc(OC)c1OC(C)=O | -3.5% (inactive) |
| COc1ccc(/C=C2\SC(=O)N(CC(=O)Nc3ccccc3O)C2=O)cc1OC | -6.42% (inactive) |
| COc1ccc(C(=O)Nc2ccncc2)cc1OC | -2.23% (inactive) |
| O=C(CN1C(=O)/C(=C/c2ccco2)SC1=S)NC1CCS(=O)(=O)C1 (stereo not given) | -10.4% (inactive) |
| O=C(NCCS(=O)(=O)N1CCN(c2cccc(Cl)c2)CC1)c1cc(=O)c2ccccc2o1 | 1.84% (inactive) |
| COc1cc2cc(C(N)=O)c(N)nc2cc1OC | -1.59% (inactive) |
| Cc1nc(-c2cccs2)ccc1C(=O)O | -6.58% (inactive) |
| COCCCNC(=S)N/N=C/c1cccc(OC)c1O | -6.99% (inactive) |
| O=[N+]([O-])c1cccc(/C=N/n2c(C3CCCCC3)n[nH]c2=S)c1 | -19.2% (inactive) |
| CC1CCN(S(=O)(=O)c2ccc(C(=O)Nc3nnc(C4=COCCO4)o3)cc2)CC1 | 6.34% (inactive) |
| CCN(CC)S(=O)(=O)c1ccc(NC(=O)COC(=O)c2ccc(Br)o2)cc1 | -9.9% (inactive) |
| O=C(COC(=O)c1cccc(S(=O)(=O)N2CCCC2)c1)Nc1cccc(Br)c1 | -1.15% (inactive) |
| O=C(CSc1nnnn1-c1ccccc1)Nc1nsc(-c2ccc(Cl)cc2)n1 | 1.71% (inactive) |
| Cc1cc(S(=O)(=O)N(Cc2cccs2)Cc2ccccc2F)ccc1-n1cnnn1 | -3.2% (inactive) |
| CCNS(=O)(=O)c1cc(OC)c(Cl)cc1OC | -4.8% (inactive) |

| SMILES | activity change, negative = inhibition |
| --- | --- |
| O=C(Nc1nc(COc2ccccc2)cs1)c1ccccc1F | -18.3% (inactive) |
| COc1ccc(CNC(=O)CN(Cc2ccc(OC)cc2)C(=O)CCC(=O)Nc2nccs2)cc1 | 0.987% (inactive) |
| COc1cc(Cl)ccc1NC(=O)COc1ccccc1C(=O)N1CCN(c2ccc(O)cc2)CC1 | -2.05% (inactive) |
| CCCN1C(=O)c2ccccc2NC1c1ccc(Cl)cc1 (stereo not given) | -1.06% (inactive) |
| CC(=O)c1cccc(NC(=O)CN(c2cccc(F)c2)S(C)(=O)=O)c1 | 3.17% (inactive) |
| COc1ccc(CNC(=O)COc2ccc(OC)cc2)cc1 | -4.06% (inactive) |
| COc1cccc(CNC(=O)CN(C)S(=O)(=O)c2cnc[nH]2)c1 | -2.62% (inactive) |
| COc1cccc(-c2cc(C(=O)Nc3ccncc3)c3ccccc3n2)c1 | 4.9% (inactive) |
| COc1cnc(-c2cccc(C(F)(F)F)c2)c(NC(=O)c2cc3ccccc3s2)n1 | -0.128% (inactive) |
| CCOc1ccc(N=Nc2c(C)[nH]n(-c3ccccc3)c2=O)cc1 | -5.21% (inactive) |
| O/N=C1\CC/C(=N\O)c2nn(-c3ccccc3Cl)nc21 | -1.62% (inactive) |
| O=C(CN1C(=O)NC2NC(=O)NC21)NC1CCCCC1 (stereo not given) | -5.35% (inactive) |
| COc1ccc(C(=O)/C(C#N)=N/Nc2cccc([N+](=O)[O-])c2)cc1 | -8.25% (inactive) |
| Cc1ccc(C(=O)COC(=O)c2cccc(NC(=O)c3ccc([N+](=O)[O-])cc3[N+](=O)[O-])c2)cc1 | -3.42% [at 16 µM] (inactive) |
| N#Cc1c(-c2ccccc2)c(-c2ccccc2)nn(CC(=O)NNC(=O)Nc2ccc(Cl)c(Cl)c2)c1=O | -10.7% (inactive) |
| N/C(=N\OC(=O)COc1ccc2ccccc2c1)c1ccncc1 | -14% (inactive) |
| COC(=O)c1c(-c2ccc(C)cc2)csc1NC(=O)C1CC=CCC1C(=O)O (stereo not given) | 11.9% (inactive) |
| Cc1ccc([N+](=O)[O-])cc1N=Nc1c(-c2ccc([N+](=O)[O-])cc2)[nH]n(C(N)=S)c1=O | 0.54% (inactive) |
| CCc1noc(C)c1C(=O)Nc1cc(S(=O)(=O)N2CCOCC2)ccc1OC(C)C | -11.1% (inactive) |
| CCOC(=O)N1CCN(C2CC(=O)N(c3ccc(F)cc3)C2=O)CC1 (stereo not given) | -8.96% (inactive) |
| C[C@@H]1CN([C@H](C)CO)C(=O)c2cc(NC(=O)Nc3ccc(C(F)(F)F)cc3)ccc2O[C@H]1CN(C)S(=O)(=O)c1ccc(Cl)cc1 | -1.46% (inactive) |
| Cc1cc(=O)oc2c(CN3CCN(CCO)CC3)c(O)ccc12 | -6.12% (inactive) |
| Cc1cccc(C(=O)NNS(=O)(=O)c2ccc(F)cc2)c1O | -20.4% (inactive) |
| O=C(NNC(=O)c1ccc([N+](=O)[O-])cc1)c1ccc(NS(=O)(=O)c2cccs2)cc1 | -2.28% (inactive) |
| COc1cc(NC(=O)COC(=O)CC2CC3CCC2C3)cc(OC)c1 (stereo not given) | -13.2% (inactive) |
| CCSc1ccccc1C(=O)Nc1cc(C)on1 | -5.14% (inactive) |
| COc1cccc(C(=O)OCC(=O)NC(=O)NC2CCCC2)c1O | -9.96% (inactive) |

| SMILES | activity change, negative = inhibition |
| --- | --- |
| COC(=O)c1cc(C(=O)OCC(=O)NC2CCCC2)cc([N+](=O)[O-])c1 | -1.93% (inactive) |
| CC(=O)NC(CCS(C)(=O)=O)C(=O)N1CCc2ccccc21 (stereo not given) | -7.29% (inactive) |
| COc1cccc(OCc2cc(C(=O)N(C)CCOc3ccc(C)cc3)no2)c1 | -4.38% (inactive) |
| CC(C)=NOc1cc(NC(=O)CCl)cc([N+](=O)[O-])c1 | 1.51% (inactive) |
| C/C(=N\NC(=O)COc1ccccc1)c1ccc(O)cc1 | -3.89% (inactive) |
| Nc1nnnn1/N=C/c1cc(Cl)cc(Cl)c1O | -12.6% (inactive) |
| O=C(O)Cn1c2ccccc2c2n[nH]c(=S)nc21 | -4.23% (inactive) |
| CCOC(=O)c1cc(NC(=O)c2ccc(Cl)cc2)c(=O)n2c1oc1ccc(Cl)cc12 | -3.91% (inactive) |
| S=c1nc[nH]c2c1sc1nc(-c3ccccc3)c3c(c12)CCCC3 | -9.92% (inactive) |
| Cc1ccc(C)c(NS(=O)(=O)c2ccc(NC(=O)CSc3ccc(Cl)cc3)cc2)c1 | 1.79% (inactive) |
| CCn1c(SCC(=O)Nc2ccc(N3CCOCC3)cc2)nnc1-c1ccncc1 | -6.22% (inactive) |
| Cc1ccc(OCc2nc(-c3ccccn3)no2)cc1 | -10.9% (inactive) |
| COc1ccc(CCNC(=O)c2ccc(NS(=O)(=O)c3ccc4[nH]c(=O)[nH]c4c3)cc2)cc1 | 1.58% (inactive) |
| COc1ccc(CCNC(=O)c2ccccc2NS(=O)(=O)c2c(F)cccc2F)cc1 | -11.5% (inactive) |
| CCC(C)(C)NC(=O)CN(C(=O)CCC(=O)Nc1nccs1)c1ccc2c(c1)OCO2 | -2.29% (inactive) |
| COc1ccc(COc2ccc3c(C)cc(=O)oc3c2)cc1 | 2.11% (inactive) |
| CCOC(=O)c1ccc(NC(=O)c2nc[nH]c2C(=O)N(CC)CC)cc1 | -3.82% (inactive) |
| Cc1ccc(S(=O)(=O)N(C)CC(=O)OCC(=O)NC(=O)Nc2ccc3c(c2)OCCO3)cc1 | -15.2% (inactive) |
| COc1ccc(S(=O)(=O)N2CCC(C(=O)NCCC(=O)NCc3ccncc3)CC2)cc1 | -5.1% (inactive) |
| O=C(NCc1ccc(F)cc1)C(Cc1ccccc1)NS(=O)(=O)c1cccs1 (stereo not given) | -0.603% (inactive) |
| COC(=O)[C@H](Cc1ccccc1)NC(=O)NCc1ccc(C)cc1 | -8.21% (inactive) |
| O=C(NC(Cc1ccccc1)C(=O)O)C1CCN(S(=O)(=O)c2ccccc2C(F)(F)F)CC1 (stereo not given) | -4.71% (inactive) |
| Cc1ccc(C)c(NC(=O)C(CC(=O)O)Cc2ccccc2)c1 (stereo not given) | 4.67% (inactive) |
| C[C@H](CO)N1C[C@H](C)[C@H](CN(C)S(=O)(=O)c2cn(C)cn2)Oc2ccc(NC(=O)Nc3ccc(C(F)(F)F)cc3)cc2CC1=O | 2.87% (inactive) |
| NC(Cc1ccccc1)c1nn[nH]n1 (stereo not given) | -6.01% (inactive) |
| CN1CCN(NC(=O)c2ccc(S(=O)(=O)N3CCCCCC3)cc2)CC1 | 2.84% (inactive) |
| CC(=O)c1ccc(Oc2cc(-c3ccccc3)nc(-c3ccccc3)n2)cc1 | -5.3% (inactive) |

| SMILES | activity change, negative = inhibition |
| --- | --- |
| O=C(O)c1cc2ccccc2cc1Nc1ccccc1 | -13.8% (inactive) |
| CCN(CC)CCCn1c(=S)[nH]c2cc(Cl)ccc2c1=O | -6.33% (inactive) |
| COC1=CC(=O)OC(CCc2ccc3c(c2)OCO3)C1 (stereo not given) | 2.47% (inactive) |
| Cc1ccc(C(=O)n2nc(C#N)c(C#N)c2N)cc1 | -4.3% (inactive) |
| CC(=O)N1CCN(c2ccc(NC(=O)c3ccc(C(C)(C)C)cc3)cc2)CC1 | -6.95% (inactive) |
| N#Cc1ccc(OCC(=O)OCC(=O)Nc2ccc(N3CCOCC3)cc2)cc1 | -5.79% (inactive) |
| O=C(Sc1ccc(Cl)cc1)c1ccccn1 | -4.7% (inactive) |
| O=[N+]([O-])c1ccc(N2CCCCCC2)c2nonc12 | -8.88% (inactive) |
| Cn1c(N)c(S(=O)(=O)N2CCN(c3ccccc3Cl)CC2)c(=O)n(C)c1=O | -8.51% (inactive) |
| CCc1c(C)sc(NC(=O)C2CC2c2ccccc2)c1C(N)=O (stereo not given) | -0.5% (inactive) |
| O=C(/C=C/c1ccc([N+](=O)[O-])cc1)/C=C/c1ccco1 | -4.48% (inactive) |
| Cc1c(C(=O)C(=O)N2c3ccccc3CC2C)c2ccccc2n1C (stereo not given) | -0.858% (inactive) |
| C=CCn1c(C)csc1=Nc1ccc(C(C)=O)cc1 | -4.17% (inactive) |
| O=C(c1cccc(S(=O)(=O)N2CCN(c3ccccc3)CC2)c1)N1CCCCCCC1 | -6.53% (inactive) |
| Cc1ccccc1-c1nnc(-c2cccc3ccccc23)o1 | -3.76% (inactive) |
| COc1ccc(C)cc1NC(=O)CSc1nnc(-c2ccc(Br)cc2)o1 | -0.706% (inactive) |
| CCc1cccc(NC(=O)COC(=O)/C=C/c2cccs2)c1 | 2.6% (inactive) |
| COc1ccc(C(=O)c2ccsc2N)cc1 | -3.79% (inactive) |
| Cc1ccc(OCCCN2CCOCC2)cc1 | -0.236% (inactive) |
| Cc1ccc(S(=O)(=O)/N=C2\C=C(Nc3ccc(O)cc3)C(=O)c3ccccc32)cc1 | -11.4% (inactive) |
| CCc1nnc(NC(=O)CSc2ncnc3c2oc2ccccc23)s1 | -2.91% (inactive) |
| O=C(COC(=O)c1cc(S(=O)(=O)Nc2ccccc2Cl)ccc1O)Nc1nc2ccccc2s1 | -2.04% (inactive) |
| O=C(CSc1nnc(Cc2ccccc2)n1-c1ccccc1)NNC(=O)Cc1ccccc1 | -1.66% (inactive) |
| O=C(COC(=O)c1ccc(NS(=O)(=O)c2cccs2)cc1O)Nc1nc2ccccc2s1 | -4.46% (inactive) |
